Consider eight compounds from PubChem BioAssay (NCATS).

Values without a mark were called inactive. Results filed as inconclusive are left out. Calls of active or inactive are those of the source. Unless noted, calls follow the shape of the dose curve; as a rule, active = well fitted curve in either direction with a large enough effect (not every such curve was filed as active); inconclusive = small, poorly fitted or top-dose-only effect, or another doubt; inactive = flat fitted curve, though single readings scatter.

Assay [1] is described as follows: AP1 Signaling Pathway (AID 357).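 Also: ME-180 reporter cells stimulated with EGF at its EC50 level; % is scaled to controls: 0 for no effect and ±100 for the full control effect.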 Conditions: ME-180 AP-1-bla reporter, EGF-induced, beta-lactamase ratio, 5 h; at 7.69 µM (top of the series) unless noted. The gist of the method: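 In this screen, ME-180 cells in Opti-MEM with 0.5% dialyzed FBS received EC50 EGF and compound titrations for 5 h. AP-1 reporter beta-lactamase was detected via CCF4 ratio, giving AC50 for positive and negative modulators.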

In assay [2] the target is Cytochrome P450 1A2 (Homo sapiens) (UniProt P05177). The assay can be described thus: p450-cyp1a2 (AID 410; calls by dose curve; also: potency is read from the fitted curve at half-maximal effect;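 as to activity change, negative = inhibition: -100% = full effect of reference inhibitor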). The method, boiled down:
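Read-out is luminescence from luciferin produced by CYP1A2 demethylation of Luciferin-ME (100uM, at Km). Detection reagent stopped the 60 min NADPH-dependent reaction; signals were normalized to 57 uM furafylline.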

Assay [3] can be described thus: NFAT Signaling Pathway (AID 444).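 Also: carbachol stimulus at about its EC50 of 1 µM final; % is scaled to controls: 0 for no effect and ±100 for the full control effect.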 The conditions noted are these: Jurkat NFAT-bla M1, carbachol, beta-lactamase ratio, 5 h; at 7.69 µM (top of the series) unless noted. The method, boiled down:
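Read-out: CCF4 FRET ratio (460 nm/530 nm) after 1 h RT dye loading, used for %activity and AC50 from titration series. Cells: Jurkat NFAT-β-lactamase/M1 line, treated with compound plus 1 uM carbachol for 5 h, 37 °C.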

A short description of assay [4]: Stat Signaling Pathway (AID 446).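 Also: ME-180 cervical cancer cells given 40 pM IL-6 alongside compound; SIE-controlled beta-lactamase reporter measured as 460/530 nm FRET emission ratio; % is scaled to controls: 0 for no effect and ±100 for the full control effect.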 Conditions: ME-180 SIE beta-lactamase reporter, IL-6 stimulated, 5 h; at 7.69 µM (top of the series) unless noted. The gist of the method: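 Overnight-plated ME-180 cells bearing a STAT Inducible Element beta-lactamase reporter; 5 h co-exposure to compound and 40 pM IL-6; values normalized to 300 pM IL-6 and 125 nM JAK inhibitor controls.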

Assay [5] deals with Glucocorticoid receptor (Homo sapiens) (UniProt P04150). The assay can be described thus: GR-GFP Redistribution (AID 450;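 active = compounds whose dose series gives a full or clear partial fitted curve of increased nuclear translocation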; also: potency is read from the fitted curve at half-maximal effect). Conditions: U2OS GR-GFP nuclear translocation, laser cytometry, 2 h.
Chain of Glucocorticoid receptor (Homo sapiens) (P04150 whole entry, looked up): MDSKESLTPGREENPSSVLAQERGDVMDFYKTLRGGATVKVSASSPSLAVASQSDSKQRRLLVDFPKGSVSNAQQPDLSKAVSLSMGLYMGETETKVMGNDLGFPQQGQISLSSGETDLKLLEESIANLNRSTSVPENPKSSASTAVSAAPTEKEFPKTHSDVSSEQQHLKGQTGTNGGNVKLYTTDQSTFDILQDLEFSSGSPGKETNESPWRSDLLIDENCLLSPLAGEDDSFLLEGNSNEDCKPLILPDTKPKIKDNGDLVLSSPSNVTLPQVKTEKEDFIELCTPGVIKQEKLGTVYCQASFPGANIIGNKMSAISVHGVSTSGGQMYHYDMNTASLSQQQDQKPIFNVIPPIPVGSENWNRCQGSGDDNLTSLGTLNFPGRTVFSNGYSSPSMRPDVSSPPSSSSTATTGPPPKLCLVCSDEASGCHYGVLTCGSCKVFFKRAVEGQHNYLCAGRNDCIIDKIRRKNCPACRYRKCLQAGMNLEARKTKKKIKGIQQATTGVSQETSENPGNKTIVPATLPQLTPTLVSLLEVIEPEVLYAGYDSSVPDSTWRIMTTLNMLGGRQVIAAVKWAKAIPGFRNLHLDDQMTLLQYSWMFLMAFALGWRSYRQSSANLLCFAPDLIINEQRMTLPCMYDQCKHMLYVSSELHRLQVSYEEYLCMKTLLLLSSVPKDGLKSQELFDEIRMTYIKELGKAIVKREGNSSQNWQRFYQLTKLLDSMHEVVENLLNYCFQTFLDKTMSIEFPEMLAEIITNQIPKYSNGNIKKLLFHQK
Assay [6] shares this target. As to the kind of experiment: GR-EFC Redistribution (AID 451; calls by dose curve; also: potency is read from the fitted curve at half-maximal effect). Conditions: CHO-K1 GR-EFC translocation, beta-gal luminescence, 2 h. The method, boiled down:
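Translocation of GR-ED fusion to nuclear EA restores b-gal, read by luminescence after 1 h room-temperature detection. Engineered CHO-K1 biosensor cells, 1,000/well, exposed 2 h at 37 C to titrations up to 46 uM final.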

The target of assay [7] is 3',5'-cyclic-AMP phosphodiesterase 4B (Homo sapiens) (UniProt Q07343). The assay can be described thus: qHTS Assay for Inhibitors of PDE-IV (AID 607; active = well fitted activation curve with a large enough effect in the main read-out, with a control signal flat, not every such curve was filed as active; also: % of control where 0% means no effect). The gist of the method:
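Live HEK293 cells with a modified cyclic nucleotide-gated (CNG) channel report intracellular cAMP via membrane-potential dye fluorescence (ex 535/em 590 nm). Endogenous PDE-IV was targeted. Compounds were tested at up to 22.9 uM final; RO 20-1724 100 uM served as control.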
(qHTS replaces the single test concentration by a dilution series.)

Assay [8] has as its target Cytochrome P450 2D6 (Homo sapiens) (UniProt P10635). The assay can be described thus: qHTS Assay for Inhibitors and Substrates of Cytochrome P450 2D6 (AID 891; active = well fitted curve in the direction sought with a large enough effect; an effect the other way counts as inactive or inconclusive;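 also: luciferin methyl ether substrate demethylated by CYP2D6 with NADPH regeneration; % is scaled to controls: 0 for no effect and ±100 for the full control effect; nearly all actives have a fitted effect of over 60% in size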). The gist of the method: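 Luminescent read-out of luciferin formed by 5 nM human CYP2D6 demethylating 30 uM Luciferin-ME EGE (Km level) over 60 min at room temperature after NADPH regeneration addition. Data normalized to full inhibition by 1.43 uM quinidine.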

In assay [9] the target is Cytochrome P450 2C19 (Homo sapiens) (UniProt P33261). As to the kind of experiment: qHTS Assay for Inhibitors and Substrates of Cytochrome P450 2C19 (AID 899; active = well fitted curve in the direction sought with a large enough effect; an effect the other way counts as inactive or inconclusive; also: % is scaled to controls: 0 for no effect and ±100 for the full control effect; nearly all actives have a fitted effect of over 60% in size). The method, boiled down: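 Luminescence readout of luciferin formed from 10uM Luciferin-H EGE (KM level) by 5 nM CYP2C19 in 50mM KPO4. 60 min NADPH-driven reaction at 37C after 10 min compound preincubation; data scaled to 57uM ketoconazole inhibition.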

Assay [10] in a line: qHTS Assay for Identification of Small Molecule Antagonists for NFkB Signaling Pathway (AID 895; active = well fitted inhibition curve with a large enough effect in the signal ratio, with a control signal flat, not every such curve was filed as active; the % refers to the signal ratio; also: % is scaled to controls: 0 for no effect and ±100 for the full control effect). The method, boiled down:
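Beta-lactamase reporter read-out (460 and 530 nm emission ratio, 405 nm excitation, 2 hrs substrate loading RT) after 5 hr stimulation with 10 pM TNF alpha in compound-treated NFkB-bla ME-180 cells in low-serum medium.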

Assay [11] in a line: qHTS Assay for Identification of Small Molecule Agonists for Hypoxia Response Element Signaling Pathway (AID 914; active = well fitted activation curve with a large enough effect in the signal ratio, with a control signal flat, not every such curve was filed as active; the % refers to the signal ratio; also: potency is read from the fitted curve at half-maximal effect; as to activation: % of control where 0% means no effect). Conditions: ME-180 (cervical carcinoma) HRE-bla reporter, beta-lactamase ratio, CoCl2, 17 h; activation: active compounds read high. The method, boiled down: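 Cells were plated overnight, pin-dosed with compound in a titration series, co-stimulated with EC50 CoCl2 and incubated 17 hours at 37 degrees Celsius. CCF4 substrate was then loaded, and AC50 values came from the 460nm/530nm ratio.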

Assay [12] addresses Muscarinic acetylcholine receptor M1 (Rattus norvegicus) (UniProt P08482). As to the kind of experiment: qHTS Assay for Antagonists of Acetylcholine Muscarinic M1 Receptor: Kinetic Measurement of Intracellular Calcium Response (AID 943; active = well fitted curve in the direction sought with a large enough effect; an effect the other way counts as inactive or inconclusive;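 also: Fluo-4 calcium signal as peak divided by basal fluorescence over 4 min; nearly all actives have a fitted effect of over 75% in size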). The method, boiled down:
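Quantitative HTS in CHO-M1 (rat receptor) cells: 10 min compound exposure ahead of 100 nM carbachol, Fluo-4 fluorescence followed 4 min, value expressed as peak-to-basal ratio.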

For assay [13] the target is unchanged. The assay can be described thus: qHTS Assay for Antagonists of Acetylcholine Muscarinic M1 Receptor: Measurement of IP-One Response (AID 944; active = well fitted curve in the direction sought with a large enough effect; an effect the other way counts as inactive or inconclusive; also: nearly all actives have a fitted effect of over 75% in size). The gist of the method:
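Antagonism was measured as loss of carbachol-driven (EC80) IP1 accumulation in CHO cells carrying rat M1, using a homogeneous IP-One TR-FRET kit read at 620 and 665 nm.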

Assay [14] has as its target Pyruvate kinase (Leishmania mexicana) (UniProt Q27686). As to the kind of experiment: qHTS Validation Assay for Inhibitors of Leishmania Mexicana Pyruvate Kinase (AID 945; active = well fitted curve in the direction sought with a large enough effect; an effect the other way counts as inactive or inconclusive;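 also: 0% = DMSO only neutral control wells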). The gist of the method: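 The enzyme is a highly purified E451W mutant of LmPYK used at 0.2 nM. It converts 0.5 mM PEP and 0.1 mM ADP over 1 h at room temperature; product ATP is quantified by luciferase luminescence relative to DMSO controls.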

The target in assay [15] is Pyruvate kinase PKM (Homo sapiens) (UniProt P14618). The assay can be described thus: qHTS Assay for Activators of Human Muscle Pyruvate Kinase (AID 954; active = well fitted curve in the direction sought with a large enough effect, not every such curve was filed as active;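 also: 0% = uninhibited enzyme and -100% = no enzyme or full thiadiazolimine inhibition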). The method, boiled down: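 Screening used highly purified human pyruvate kinase M2 under submaximal activity, with PEP at its Km and ADP below Km. After an hour at room temperature, ATP was read by luciferase luminescence.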
Chain of Pyruvate kinase PKM (Homo sapiens) (P14618 whole entry, looked up): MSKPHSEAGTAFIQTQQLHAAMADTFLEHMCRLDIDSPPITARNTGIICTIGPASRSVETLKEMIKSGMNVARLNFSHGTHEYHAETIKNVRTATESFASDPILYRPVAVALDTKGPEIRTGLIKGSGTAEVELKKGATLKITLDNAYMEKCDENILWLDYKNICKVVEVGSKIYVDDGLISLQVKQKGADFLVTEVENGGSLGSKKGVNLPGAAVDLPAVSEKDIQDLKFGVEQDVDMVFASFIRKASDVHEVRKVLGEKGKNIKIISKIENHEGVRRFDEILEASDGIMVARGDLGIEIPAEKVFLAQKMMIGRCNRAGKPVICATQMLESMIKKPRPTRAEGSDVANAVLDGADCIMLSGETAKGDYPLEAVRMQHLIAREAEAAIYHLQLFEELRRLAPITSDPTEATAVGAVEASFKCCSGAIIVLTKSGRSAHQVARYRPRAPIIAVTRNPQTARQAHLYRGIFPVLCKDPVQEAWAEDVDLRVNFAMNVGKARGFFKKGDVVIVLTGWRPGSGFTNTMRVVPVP

In assay [16] the target is Alpha-galactosidase A (Homo sapiens) (UniProt P06280). As to the kind of experiment: Counterscreen for Glucocerebrosidase Inhibitors: qHTS Assay for Human alpha-Galactosidase at pH 4.5 (AID 992; active = well fitted curve in the direction sought with a large enough effect; an effect the other way counts as inactive or inconclusive; also: 0% is about no effect). The method, boiled down:
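Each compound is preincubated briefly with 2 nM enzyme before substrate addition (80 uM); plates then sit 20 min at ambient temperature, are quenched with 1M NaOH/1M glycine, and read fluorometrically.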
In general terms: A counterscreen serves to expose hits that act by an unwanted route or on another target.

Assay [17] concerns the target alpha-glucosidase (Oryza sativa, rice) (UniProt Q653V4). As to the kind of experiment: Counterscreen for Glucocerebrosidase Inhibitors: qHTS Assay for Rice alpha-Glucosidase at pH 5.0 (AID 997; active = well fitted curve in the direction sought with a large enough effect; an effect the other way counts as inactive or inconclusive;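 also: 0% = full activity with enzyme and -100% = basal without enzyme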). The method, boiled down: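 Endpoint fluorogenic assay at pH 5.0: compounds (0.7 nM to 77 uM) titrated against 4 nM rice enzyme and 400 uM 4-MU-alpha-glucoside for 20 min at room temperature; NaOH/glycine stop, read ex 365/em 440 nm, Hill-fitted AC50.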

Assay [18] has as its target Mitogen-activated protein kinase 10 (Mus musculus) (UniProt Q61831). As to the kind of experiment: JNK3 AlphaScreen Assay (AID 530). The method, boiled down:
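Kinase buffer: 20 mM Tris-HCl pH 7.6, 10 mM MgCl2, 1 mM DTT, 0.1 mM Na3VO4, 0.01% Tween-20; ATP 10 uM. Substrate biotin-GST-cJun(1-79), enzyme from activated HepG2 lysates. Detection by Ser73 phospho-antibody AlphaScreen.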
(In general: In Alpha technology, singlet oxygen from a donor bead excites a nearby acceptor bead.)

Assay [19] concerns the target Guanine nucleotide-binding protein G(i) subunit alpha-1 (Homo sapiens) (UniProt P63096). As to the kind of experiment: qHTS Assay for Inhibitors of RGS12 GoLoco Motif Activity (Green Fluorophore) (AID 879; active = well fitted curve in the direction sought with a large enough effect; an effect the other way counts as inactive or inconclusive;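 also: 0% = labeled peptide with Gαi1 and full inhibition = labeled peptide alone without protein; negative values mean loss of peptide binding seen as reduced polarization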). The gist of the method: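 A drop in FITC polarization marked displacement of the FITC-tagged RGS12 GoLoco peptide (10 nM) from Gαi1 (50 nM). Compounds were incubated 10 min at room temperature in Tris pH 7.5 buffer containing 150 mM NaCl, 0.1 mM GDP and 0.05% NP40; unlabeled peptide titration served as control.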

The nature of assay [20]: qHTS Assay for Identification of Small Molecule Agonists for Thrombopoietin (TPO) Signaling Pathway (AID 917; active = well fitted curve in the direction sought with a large enough effect; an effect the other way counts as inactive or inconclusive; also: % is scaled to controls: 0 for no effect and ±100 for the full control effect). The method, boiled down:
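Quantitative HTS for pathway activators: compounds were pin-transferred onto IL-3-starved Ba/F3 cells expressing human TPO receptor, TPO was added at its EC50 (26 pM final), and after 24 hrs at 37 C reporter luciferase was measured.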

The target in assay [21] is Cytochrome P450 3A4 (Homo sapiens) (UniProt P08684). As to the kind of experiment: qHTS Assay for Inhibitors and Substrates of Cytochrome P450 3A4 (AID 884; active = well fitted curve in the direction sought with a large enough effect; an effect the other way counts as inactive or inconclusive; also: potency is read from the fitted curve at half-maximal effect; nearly all actives have a fitted effect of over 50% in size). The gist of the method: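 Luminescent readout of luciferin produced by CYP3A4 (20 nM) dealkylation of Luciferin-PPXE, 25 uM (its KM). NADPH-driven reaction ran 60 min at RT after 10 min compound preincubation; data scaled to 57 uM ketoconazole as 100% inhibition.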
Chain of Cytochrome P450 3A4 (Homo sapiens) (P08684 whole entry, looked up): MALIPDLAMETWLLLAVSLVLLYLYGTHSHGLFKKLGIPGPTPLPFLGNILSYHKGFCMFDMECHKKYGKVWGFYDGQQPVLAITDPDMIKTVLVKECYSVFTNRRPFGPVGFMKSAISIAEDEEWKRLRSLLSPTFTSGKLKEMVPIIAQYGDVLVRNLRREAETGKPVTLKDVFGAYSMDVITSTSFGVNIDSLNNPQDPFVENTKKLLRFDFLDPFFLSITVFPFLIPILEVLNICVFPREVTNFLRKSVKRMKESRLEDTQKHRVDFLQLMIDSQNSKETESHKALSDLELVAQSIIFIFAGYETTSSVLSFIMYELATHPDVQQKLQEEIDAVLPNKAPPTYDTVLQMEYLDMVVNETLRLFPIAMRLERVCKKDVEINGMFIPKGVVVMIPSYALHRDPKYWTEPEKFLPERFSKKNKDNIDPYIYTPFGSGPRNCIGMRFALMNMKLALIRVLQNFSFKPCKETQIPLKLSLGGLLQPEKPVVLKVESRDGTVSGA

For assay [22] the target is unchanged. As to the kind of experiment: qHTS Assay for Activators of Cytochrome P450 3A4 (AID 885; active = well fitted curve in the direction sought with a large enough effect; an effect the other way counts as inactive or inconclusive; also: nearly all actives have a fitted effect of over 65% in size). The method, boiled down:
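Using 20nM recombinant human CYP3A4 in potassium phosphate (200mM), substrate Luciferin-PPXE at 25uM, luminescent luciferin detection followed a 60-min RT NADPH reaction; data scaled to 57 uM ketoconazole.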

A short description of assay [23]: qHTS Assay for Identification of Small Molecule Antagonists for Thrombopoietin (TPO) Signaling Pathway (AID 918; active = well fitted curve in the direction sought with a large enough effect; an effect the other way counts as inactive or inconclusive; also: potency is read from the fitted curve at half-maximal effect; nearly all actives have a fitted effect of over 60% in size). The conditions noted are these: TPO-dependent cell signaling reporter, antagonist mode. The method, boiled down:
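Antagonist mode at EC50 TPO (26 pM) in IL-3-free medium; murine Ba/F3 cells with human TPO receptor and GPIIb-promoter luciferase, 24 hrs at 37 C before luminescent detection.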

Chain of Alpha-galactosidase A (Homo sapiens) (P06280 whole entry, looked up): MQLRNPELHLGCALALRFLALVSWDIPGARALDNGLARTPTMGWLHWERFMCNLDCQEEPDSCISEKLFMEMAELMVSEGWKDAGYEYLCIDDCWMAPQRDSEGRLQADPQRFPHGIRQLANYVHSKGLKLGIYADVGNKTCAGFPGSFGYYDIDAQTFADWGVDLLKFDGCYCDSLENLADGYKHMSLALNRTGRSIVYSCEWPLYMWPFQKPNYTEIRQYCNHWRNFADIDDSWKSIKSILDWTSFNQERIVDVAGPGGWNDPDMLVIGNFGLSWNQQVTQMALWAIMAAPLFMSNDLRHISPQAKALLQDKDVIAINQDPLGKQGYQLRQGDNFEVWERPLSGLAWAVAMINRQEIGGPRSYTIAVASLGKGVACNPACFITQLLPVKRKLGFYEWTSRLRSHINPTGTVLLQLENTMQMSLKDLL
Chain of Pyruvate kinase (Leishmania mexicana) (Q27686 2-499 E452W): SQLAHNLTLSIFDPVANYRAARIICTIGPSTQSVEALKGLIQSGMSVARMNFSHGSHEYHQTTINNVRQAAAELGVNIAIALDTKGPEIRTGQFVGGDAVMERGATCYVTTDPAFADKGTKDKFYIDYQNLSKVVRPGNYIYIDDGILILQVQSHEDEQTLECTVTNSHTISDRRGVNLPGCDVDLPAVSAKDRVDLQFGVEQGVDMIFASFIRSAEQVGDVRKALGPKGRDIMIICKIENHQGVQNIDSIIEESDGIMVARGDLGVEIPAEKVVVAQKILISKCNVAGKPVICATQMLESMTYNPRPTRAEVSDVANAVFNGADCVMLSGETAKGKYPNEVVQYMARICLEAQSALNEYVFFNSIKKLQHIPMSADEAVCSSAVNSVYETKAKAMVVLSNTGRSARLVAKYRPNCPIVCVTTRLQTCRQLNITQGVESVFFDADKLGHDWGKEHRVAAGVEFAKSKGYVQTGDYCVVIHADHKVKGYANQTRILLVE
Chain of Cytochrome P450 1A2 (Homo sapiens) (P05177 whole entry, looked up): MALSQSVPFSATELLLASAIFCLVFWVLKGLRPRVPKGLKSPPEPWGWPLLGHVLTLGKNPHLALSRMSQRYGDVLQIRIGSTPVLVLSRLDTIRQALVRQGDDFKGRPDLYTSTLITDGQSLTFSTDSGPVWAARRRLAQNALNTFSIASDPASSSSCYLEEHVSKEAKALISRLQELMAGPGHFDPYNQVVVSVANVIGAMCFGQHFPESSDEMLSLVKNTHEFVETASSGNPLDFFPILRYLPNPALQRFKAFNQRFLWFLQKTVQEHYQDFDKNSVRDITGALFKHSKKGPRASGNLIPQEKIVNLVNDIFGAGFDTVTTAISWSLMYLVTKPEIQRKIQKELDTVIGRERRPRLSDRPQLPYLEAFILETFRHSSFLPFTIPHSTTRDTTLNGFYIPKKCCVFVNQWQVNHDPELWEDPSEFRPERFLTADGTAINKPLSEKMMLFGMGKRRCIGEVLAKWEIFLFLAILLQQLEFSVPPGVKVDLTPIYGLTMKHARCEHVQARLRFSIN
Chain of 3',5'-cyclic-AMP phosphodiesterase 4B (Homo sapiens) (Q07343 whole entry, looked up): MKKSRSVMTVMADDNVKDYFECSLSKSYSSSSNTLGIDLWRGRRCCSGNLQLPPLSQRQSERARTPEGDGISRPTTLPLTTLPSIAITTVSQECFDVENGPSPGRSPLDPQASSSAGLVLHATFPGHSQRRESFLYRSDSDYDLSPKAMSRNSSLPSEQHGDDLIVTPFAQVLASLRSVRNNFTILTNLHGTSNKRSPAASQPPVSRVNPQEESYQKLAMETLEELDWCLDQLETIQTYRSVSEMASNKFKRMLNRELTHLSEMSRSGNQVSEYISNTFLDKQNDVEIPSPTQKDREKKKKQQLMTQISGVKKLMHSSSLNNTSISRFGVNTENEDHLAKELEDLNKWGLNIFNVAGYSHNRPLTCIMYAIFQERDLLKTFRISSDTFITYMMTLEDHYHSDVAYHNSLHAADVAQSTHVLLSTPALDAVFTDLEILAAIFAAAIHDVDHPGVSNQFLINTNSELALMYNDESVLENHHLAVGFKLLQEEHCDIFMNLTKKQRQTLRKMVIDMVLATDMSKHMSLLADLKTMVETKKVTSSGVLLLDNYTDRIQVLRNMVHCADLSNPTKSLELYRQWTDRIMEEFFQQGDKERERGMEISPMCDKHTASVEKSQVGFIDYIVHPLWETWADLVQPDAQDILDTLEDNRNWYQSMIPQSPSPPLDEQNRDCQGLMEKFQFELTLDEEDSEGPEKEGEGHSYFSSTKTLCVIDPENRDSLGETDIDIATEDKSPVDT
Chain of Muscarinic acetylcholine receptor M1 (Rattus norvegicus) (P08482 whole entry, looked up): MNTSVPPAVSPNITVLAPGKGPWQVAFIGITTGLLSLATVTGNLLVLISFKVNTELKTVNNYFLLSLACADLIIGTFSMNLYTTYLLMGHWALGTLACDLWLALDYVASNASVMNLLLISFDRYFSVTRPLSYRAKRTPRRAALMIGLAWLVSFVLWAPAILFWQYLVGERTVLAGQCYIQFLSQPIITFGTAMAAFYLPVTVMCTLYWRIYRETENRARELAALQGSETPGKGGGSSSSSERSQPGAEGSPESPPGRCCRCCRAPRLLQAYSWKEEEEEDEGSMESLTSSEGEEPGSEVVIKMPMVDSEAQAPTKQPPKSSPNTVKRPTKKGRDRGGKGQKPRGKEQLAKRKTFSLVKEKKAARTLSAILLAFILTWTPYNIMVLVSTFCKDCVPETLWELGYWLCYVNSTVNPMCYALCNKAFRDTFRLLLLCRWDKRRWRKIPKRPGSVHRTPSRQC
Chain of Guanine nucleotide-binding protein G(i) subunit alpha-1 (Homo sapiens) (P63096 whole entry, looked up): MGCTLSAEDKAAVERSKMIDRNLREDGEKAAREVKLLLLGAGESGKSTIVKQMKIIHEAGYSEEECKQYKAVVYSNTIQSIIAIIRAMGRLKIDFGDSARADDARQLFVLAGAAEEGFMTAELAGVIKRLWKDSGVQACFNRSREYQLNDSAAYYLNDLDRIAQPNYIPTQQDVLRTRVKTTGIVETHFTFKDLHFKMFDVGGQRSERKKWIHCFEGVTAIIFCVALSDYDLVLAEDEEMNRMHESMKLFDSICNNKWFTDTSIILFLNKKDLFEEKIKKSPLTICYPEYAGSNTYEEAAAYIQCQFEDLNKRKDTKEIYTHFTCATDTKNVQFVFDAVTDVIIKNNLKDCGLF

Regarding `O=C1C[C@H]2C(=O)[C@@H]1[C@@H](C(=O)O)[C@H]2C(=O)O`, the activity change, negative = inhibition is 5.27% in [1] and 7.84% in assay [3]. The Potency entry in assay [2] and in assay [7] was “inactive” each time. Also, the activity, negative = inhibition in assay [4] was -5.86%. Further, the Potency in assay [5] was above 46 µM; in assay [6], above 9.22 µM.

As for `N[C@@H](C(=O)O)[C@H](O)C(=O)O`, the results for the activity change, negative = inhibition in [1] and in assay [3] were -4.8% [at 38 µM] and -3.19% [at 38 µM], respectively. In addition, the Potency entry in [2], in assay [7], in [8] and in assay [9] was “inactive” each time. Further, in [4], the activity, negative = inhibition is 8.48% [at 38 µM]. Besides, the Potency in [5] and in assay [6] was above 46 µM in each case.

`OC[C@@H]1O[C@@H](n2cnc3c(NC4CCCCC4)ncnc32)[C@@H](O)[C@H]1O`: the activity change, negative = inhibition in assay [1] is -12.8% [at 38 µM]; in assay [3] it was 1.85% [at 38 µM]. Further, the Potency entry in assay [2], in assay [10], in [12], in assay [13] and in assay [17] was “inactive” throughout. Moreover, the Potency in assay [5] and in assay [6] was above 46 µM each time. Further, in [11], the activation was -22.9%. Besides, the result in assay [14], in assay [15] and in assay [16] was inactive.

With `CS(=O)(=O)Nc1ccc(Nc2c3ccccc3nc3ccccc23)cc1`, the activity change, negative = inhibition in assay [1] was 0.883%. Also, the values for the Potency in assay [2], in assay [5] and in [6] were 3.98 µM (active), above 46 µM and above 9.22 µM, respectively. For the same compound, the activity, negative = inhibition in assay [4] is 25.9%. The Potency entry in assay [18] and in assay [7] was “inactive” in each case.

As to `C#C[C@@]1(O)CC[C@H]2[C@H]3CCC4=Cc5oncc5C[C@]4(C)[C@@H]3CC[C@@]21C`, in [1], the activity change, negative = inhibition was -22.8% [at 38 µM]. The Potency in assay [2] was 12.6 µM (active); in assay [5], above 46 µM; in assay [6] it was above 46 µM. The activity, negative = inhibition in [4] is 6.25% [at 38 µM]. In assay [18], the Potency entry was “inactive”.

Consider `CCNc1ncc2nc(-c3ccccc3)c(=O)n(C3CC3)c2n1`, for which the values for the activity change, negative = inhibition in [1] and in assay [3] were -3.39% and 23.2%, respectively. Besides, the Potency in [2] was 2.51 µM (active); in assay [5], above 9.22 µM; in assay [6] it was above 46 µM; in [11], 2.51 µM (active). For the same compound, the Potency result in assay [18] is “inactive”.

As to `Cc1ccc(C(=O)O[C@@H](C(=O)O)[C@@H](OC(=O)c2ccc(C)cc2)C(=O)O)cc1` (tested in a mixture with another compound), the activity change, negative = inhibition in [1] is -1.5% [at 38 µM]; in assay [3], 0.143% [at 38 µM]. Further, the Potency entry in [2], in assay [7], in assay [13] and in [17] was “inactive” throughout. Also, in [4], the activity, negative = inhibition was 0.98% [at 38 µM]. Besides, the compound was classed as inactive in [19], in assay [20], in assay [14] and in assay [16].

For `COc1cc2nc(N3CCN(C(=O)OCc4ccccc4)[C@H](C(=O)NC(C)(C)C)C3)nc(N)c2cc1OC`, the activity change, negative = inhibition in assay [1] was -7.79% [at 38 µM]; in assay [3] it was 3.46% [at 38 µM]. Besides, the Potency entry in [2], in assay [18], in [7], in assay [22], in assay [10] and in [13] was “inactive” in each case. The Potency entry in assay [17] is “inactive”. Moreover, the Potency in [5] was above 46 µM; in assay [6], above 46 µM; in assay [21] it was 3.98 µM (active); in assay [23] it was 12.6 µM (active). Moreover, the result in assay [19], in [14], in [15] and in assay [16] was inactive.
